Source: ChEMBL document CHEMBL4513160, “CO-ADD screening of MMV (CH) - Small Polar Library”
In all, about 21,000 compounds went through this assay and fewer than 10 showed an effect of 50% or more. Not all results are given here. Potency and affinity values are given separately.

tested on: Acinetobacter baumannii; conditions: Concentration 300 ug.mL-1; ASSAY_TEST Inhibition of Bacterial Growth; detection method Absorption (OD600); MEDIA CAMHB; plate type 384well; NBS; CORNING #3640; time 18 hr

Point of comparison: CCCn1nnnc1CSCc1ccccn1, Inhibition 1.73%. Against it:
- CC(C)Oc1ncc(C(=O)N2CCC(O)CC2)cc1Cl — lower, 1.14%
- C[C@H](N)c1cccc(OCCN(C)C)c1 — higher, 5.56%
- C[C@@H]1CN(CCC(=O)NC2CCCC2)CC[C@]1(C)O — higher, 3.95%
- O=S(=O)(CCN1CCN(c2nccs2)CC1)C(F)(F)F — higher, 11.95%
- CS(=O)(=O)C[C@H]1CCCN1 — higher, 4.73%
- CN(C(=O)c1ccc2c(c1)NC(=O)CS2)C1CCCC1 — higher, 10.76%
- CN(C(=O)CCn1cccn1)C1CCS(=O)(=O)C1 (configuration not stated) — lower, 0.97%
- NCCNS(=O)(=O)c1ccc(F)cc1C(F)(F)F — higher, 9.19%
- CCn1cc(Br)c(C(C)=O)n1 — higher, 15.72%
- CCc1nccn1CCNC(=O)Cc1nonc1C — higher, 6.19%
- O=C(Nc1ncccc1O)c1cnns1 — higher, 5.13%
- CN(C)CC[C@H](O)c1cccs1 — higher, 11.43%
- Cc1occc1C(=O)N1CCC(NC(=O)C2CC2)CC1 — higher, 4.82%
- CC(=O)c1cccc(COC(=O)c2cccnc2)c1 — higher, 12%
- CC(C)c1noc(CN(C)C(=O)C2=NNC(=O)CC2)n1 — lower, -1.48%
- CSCC(=O)N1CCN(S(=O)(=O)N2CCOCC2)CC1 — lower, -0.38%
- CCSc1nccc(N)n1 — higher, 18.01%
- CS(=O)(=O)NCCc1nc2c(s1)CCCC2 — higher, 6.5%
- CNC(=O)c1cccc(NCc2cccnc2)n1 — lower, 1.67%
- CCN(C(=O)C(C)O)C1CCCCC1 (configuration not stated) — higher, 7.15%
- CN(Cc1ccc(Oc2ccccc2)cc1)C(=O)CN — higher, 13.35%
- Cn1cc(S(=O)(=O)NCc2ccco2)cn1 — lower, -0.88%
- O=C1CCCc2sccc2N1 — higher, 14.86%
- CCCS(=O)(=O)N1C[C@@H](CN(C)CCO)[C@@H](CO)C1 — lower, 1.24%
- CNC(=O)c1ccc(CNC(=O)c2ccoc2C)cc1 — higher, 5.87%
- COc1ccc(NC2CC(=O)N(C)C2=O)cc1OC (configuration not stated) — higher, 5.58%
- CCN1CCCC1CNC(=O)c1csc(NC(C)=O)n1 (configuration not stated) — lower, -0.07%
- NCC(=O)NCCN1CCCCC1 — higher, 9.69%
- CCn1nnnc1NCc1sccc1C — higher, 11.07%
- CCOc1ncccc1C(=O)OC(C)C(=O)NC1CC1 (configuration not stated) — lower, 0.66%
- O=C(Nc1cccc(Cl)c1Cl)C1CCS(=O)(=O)C1 (configuration not stated) — lower, -2.85%
- CC(=O)c1cc[nH]c(=O)c1 — higher, 3.77%
- O=C(CNC1CC1)NC[C@H]1CCc2ccccc2O1 — lower, 0.42%
- Cc1ccc(CN(C)CC(=O)NCCC#N)o1 — higher, 4.14%
- COc1ccc(CC(=O)NCC(C)C)c(OC)c1 — higher, 9.02%
- CCCOc1ccc2c(c1)CCN(C(=O)C(C)N)C2 (configuration not stated) — higher, 14.38%
